# Rows were chosen to be rich in hits. Some 3.9% of all compounds tested hit in one or more screens of this group.
# HIF act: HIF pathway transcriptional activation; U2OS HRE-luciferase reporter, luminescence; normalized: DMSO 0%, desferrioxamine 100%; activation, % at 7.5 µM (by protocol); actives 0.32% (n = 300,000); AID 1910;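 active = mean activation of at least 10% of the iron chelator positive control signal, with at least half of replicates also reaching 10%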
# AHR act: human AHR activation. activation, % at 5 µM. AHR-responsive luciferase reporter cells, luminescence. P35869. actives 2.5% (n = 320,000); in the data active = activation above about 47%
# PLC-gamma1 inh: blocks human PLC-gamma1 enzyme activity | purified PLC-gamma1, fluorogenic substrate, fluorescence | inhibition, % at 12.2 µM | actives 0.84% (n = 370,000) | AID 720700; in the data active = inhibition above about 9.5%
# HGIII-sPLA2 inh: Blocks human group III sPLA2 activity; Q9NZ20; QFRET BODIPY PC-A2 liposome hydrolysis, fluorescence; inhibition, % at 12.2 µM; actives 0.56% (n = 370,000);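 active = inhibition above mean plus 3 SD of compounds lying within the high and low control bounds, cut at about 19% in these data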
# Target sequence (Q9NZ20 whole entry, looked up): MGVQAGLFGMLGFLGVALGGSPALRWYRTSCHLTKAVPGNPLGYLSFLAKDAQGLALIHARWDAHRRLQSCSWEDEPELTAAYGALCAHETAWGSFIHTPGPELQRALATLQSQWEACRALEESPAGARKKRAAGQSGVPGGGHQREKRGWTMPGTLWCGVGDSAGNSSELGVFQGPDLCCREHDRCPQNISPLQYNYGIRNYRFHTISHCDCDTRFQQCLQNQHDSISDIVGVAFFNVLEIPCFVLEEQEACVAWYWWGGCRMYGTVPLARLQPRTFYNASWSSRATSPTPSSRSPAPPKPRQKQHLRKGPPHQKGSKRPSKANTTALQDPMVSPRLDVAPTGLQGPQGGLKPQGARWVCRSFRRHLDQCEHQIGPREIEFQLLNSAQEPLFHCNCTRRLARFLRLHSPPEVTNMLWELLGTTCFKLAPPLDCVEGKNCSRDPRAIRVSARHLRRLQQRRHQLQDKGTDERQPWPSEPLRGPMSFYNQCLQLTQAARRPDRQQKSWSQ
# PLC-beta3 inh: PLC-beta3 (human) inhibition, primary screen; actives 0.18% (n = 370,000); inhibition, % at 12.2 µM; Purified PLC-beta3, fluorogenic substrate, fluorescence; Q01970; in the data active = inhibition above about 11%
# Yeast superoxide: yeast age-related superoxide inhibition as caloric restriction mimetic. S. cerevisiae aged cells, superoxide DHE fluorescence; active compounds read low. superoxide response (% of plate mean), % at 10 µM. actives 0.18% (n = 330,000);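 active = superoxide response under a set limit, about three screen SD below normal, cut at about 65% in these data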;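 note: yeast aged for seven days with compound at 30 °C before DHE staining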
# hGIII sPLA2 conf: human GIII-sPLA2 inhibition, confirmation; shares compounds with HGIII-sPLA2 inh; recombinant hGIII-sPLA2, BODIPY PC-A2 QFRET fluorescence; inhibition, % at 12.2 µM; actives 34% (n = 2,000); AID 743280;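 active = mean inhibition across triplicates above the hit cutoff set in the earlier primary screen, cut at about 19% in these data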
# 535nm interf: optically interferes with 535nm fluorescence in sPLA2 counter-screen; shares compounds with HGIII-sPLA2 inh; BODIPY FL product fluorescence interference, QFRET; inhibition, % at 12.2 µM; actives 8.5% (n = 2,000);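 active = average inhibition above the solvent-only control mean plus 3 SD, cut at about 6% in these data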
# BODIPY interf DR: counter-screen for HGIII-sPLA2 inhibitors: 535nm fluorescence interference, dose response. shares compounds with HGIII-sPLA2 inh. IC50, µM. BODIPY FL product fluorescence interference, cell-free. 240 tested, under 10 active;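 active = IC50 at or below 10 µM; inactive = IC50 above 10 µM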
# Hits are given with their value; – = inactive; · = not tested or not shown.
SMILES,HIF act,AHR act,PLC-gamma1 inh,HGIII-sPLA2 inh,PLC-beta3 inh,Yeast superoxide,hGIII sPLA2 conf,535nm interf,others
Cc1cc(C)c2nc(SCC(=O)NCCC3=CCCCC3)cc(C)c2c1,–,–,–,21,–,–,–,–,
Nc1ccc2c(c1)C(=O)c1ccc(Cl)cc1-2,·,·,–,–,–,·,·,·,
Cc1cccc(C)c1NC(=O)C(c1ccccc1)N1CCN(C/C=C/c2ccccc2)CC1 (stereo not given),·,·,–,–,–,·,·,·,
C[C@H](CO)N1C[C@H](C)[C@@H](CN(C)S(=O)(=O)c2cn(C)cn2)Oc2ccc(NC(=O)C3CCCCC3)cc2C1=O,·,–,–,21.4,–,–,–,–,
CC(C)(CCC(=S)N1CCOCC1)C1CCCCC1,–,–,–,19,–,–,–,–,
CCN(CC)c1ccc(N=Nc2nn(C)c(C)c2[N+](=O)[O-])cc1,–,–,–,23,–,–,39,–,BODIPY interf DR=–
COC(=O)c1cc2c(c3c4cc(F)ccc4n(S(=O)(=O)c4ccccc4)c13)C(=O)N(C)C2,·,·,–,–,–,·,·,·,
COc1cccc(NC(=S)NNC(=O)c2ccccc2OC(F)F)c1,–,–,–,25,–,–,31,–,
COc1ccc(C(=O)NCC(=O)NCC2(N(C)C)CCCCC2)cc1OC,–,–,–,–,–,–,·,·,
O=C(C1CCCN1S(=O)(=O)c1cccc2ccccc12)N1CCN(c2ccccc2)CC1 (stereo not given),·,·,–,–,–,·,·,·,
COc1ccc2c(c1)OC[C@H]1[C@H]2N2C(=O)c3cc(C)ccc3NC(=O)[C@@]2(C)[C@H]1c1ccccc1,·,–,·,·,·,–,·,·,
O=C(Nc1ccccc1)NC1CCCc2ccccc21 (stereo not given),–,–,–,–,–,–,·,·,
O=c1c2c(-c3ccccc3)csc2nc2c3ccccc3c(NCCN3CCOCC3)nn12,–,·,–,–,–,·,·,·,
N#CC(C(=S)Nc1ccccc1)c1nc2ccccc2[nH]1 (stereo not given),–,73.1,–,28.0,–,–,–,7.4,
CN1CCC(=NNC(=O)C(=O)NC(C)(C)C)CC1,–,–,–,22,–,–,–,–,
Cc1ccccc1S(=O)(=O)Nc1ncc(C(F)(F)F)cc1Cl,–,–,–,–,–,–,·,·,
COC(=O)C1=C(C)N(Cc2ccccc2)C(=NCc2cccc(C(F)(F)F)c2)N[C@H]1c1cccc(C(F)(F)F)c1,·,–,·,·,·,–,·,·,
Cc1cccc2sc(NNC(=O)C3=COCCO3)nc12,–,–,–,21,–,–,23,–,
CCCCc1ccc(NC(=O)CSc2nc(=O)n3cc(C)ccc3n2)cc1,–,–,–,–,–,–,·,·,
CCCCCC/C(=N/O)c1ccccn1,–,–,–,22,–,–,–,–,
O=C(CSc1nc2ccccc2c(=O)n1-c1ccc(Cl)cc1)NNC(=S)Nc1ccccc1,·,·,–,33.3,–,·,27.1,–,
Nc1ccc(C(=O)OCc2nc3ccccc3s2)cc1,–,–,–,–,–,–,·,·,
O=C(NNC(=S)NC(=O)C12CC3CC(CC(C3)C1)C2)c1ccncc1,–,–,–,24,–,–,31,–,BODIPY interf DR=–
Cn1c(=O)c([N+](=O)[O-])c(N2CCSCC2)c2ccccc21,–,–,–,–,–,–,·,·,
O=C(O)c1ccc(-c2nc(-c3ccccc3)c(-c3ccccc3)[nH]2)cc1,–,–,–,–,–,–,·,·,
SMILES,HIF act,AHR act,PLC-gamma1 inh,HGIII-sPLA2 inh,PLC-beta3 inh,Yeast superoxide,hGIII sPLA2 conf,535nm interf,others
CN1CCc2c(sc3c2c(=O)n(-c2ccc(Cl)cc2)c2nncn32)C1,–,–,–,–,–,–,·,·,
CC12C(=O)N(c3ccccc3C(=O)O)C(=O)C1C1C=CC2C1 (stereo not given),–,–,–,–,–,–,·,·,
COc1cccc(-c2cc3c(c4c2ccn4C)C2CCC3C2)c1 (stereo not given),·,·,–,19,–,·,–,–,
C/C(=N/NC(=O)c1ccc2c(c1)OCCO2)c1ccc([N+](=O)[O-])cc1,–,–,–,23,–,–,–,–,
COc1cc(/C=N/NC(=O)c2ccccn2)cc2c1OCO2,–,–,–,–,–,–,·,·,
CCC(C)NCCCOc1cc(Cl)ccc1Cl (stereo not given),–,–,–,–,–,–,·,·,
O=C(O)c1cccc(Nc2ccc3nonc3c2[N+](=O)[O-])c1,–,–,–,20,–,–,–,–,
CCc1ccc(Nc2n[n+](-c3ccccc3)c(-c3ccc(N(CC)CC)cc3)s2)cc1,–,–,–,23,–,–,–,–,
CC(=O)c1ccc(NC(=O)CCOc2cc(C)ccc2C)cc1,–,–,–,–,–,–,·,·,
N/C(COc1cc(Cl)cc(Cl)c1)=N\O,–,–,–,21,–,–,–,–,
CCOc1ccccc1C(=O)NN1C(=O)C2CCCCC2C1=O (stereo not given),–,–,–,22,–,–,–,–,
C[C@H]1[C@H](NC(=O)c2cccc(C(F)(F)F)c2)CC[C@@]23CCCN2C(=O)CCC[C@@H]13,·,·,–,–,–,·,·,·,
CN1C(=O)C2(c3ccccc31)c1c(oc3ccccc3c1=O)C(=O)N2CCCO (stereo not given),–,–,–,21,–,–,–,–,
C#CCNC(=O)C[C@H]1C[C@@]2(C(=O)OC)C(=C[C@H](C(C)(C)C)O[C@@H]2C)N(Cc2ccccc2)C1=O,·,·,–,–,–,·,·,·,
CCN(CC(=O)NC(C)(C)C)C(=O)CCl,–,–,–,20,–,–,–,–,
O=C(NNC(=S)Nc1ccc(F)cc1)c1ccccc1OC(F)F,–,92,–,21,–,–,26,–,
COC(=O)[C@]12C[C@H](CC(=O)NCc3cccs3)C(=O)N(Cc3ccc(Cl)cc3Cl)C1=C[C@H](C(C)C)O[C@@H]2C1CC1,·,·,–,–,–,·,·,·,
Oc1ccccc1N=Nc1nc(-c2ccccc2)c(-c2ccccc2)[nH]1,220.2,–,–,27.7,–,–,–,15.6,
CC(NC(=S)NCCCN1CCOCC1)C12CC3CC(CC(C3)C1)C2 (stereo not given),·,–,–,–,–,–,·,·,
O=C(OCc1nc2ccccc2s1)c1cc2ccccc2oc1=O,–,–,–,22,–,–,–,–,
COc1cc2cc(-c3ccc(OC)c(OC)c3C)nc(N)c2cc1OC,–,–,–,–,–,–,·,·,
Cc1ccc(C2CCN(C(=S)NC(C)C)C2)cc1 (stereo not given),–,–,–,22.6,–,–,–,–,
CCCNC(=O)C[C@H]1CC[C@@H]2[C@H](COC[C@@H](O)CN2C(=O)c2ccccn2)O1,·,·,–,–,–,·,·,·,
COc1ccc(C(=O)c2coc(-c3ccccc3C(=O)O)c2C(=O)O)cc1,–,–,–,19,–,–,–,–,

# High-throughput results as filed in PubChem.
